# Test results published in PubChem BioAssay AID435019 (Southern Research Specialized Biocontainment Screening …, 2010).
# Among all 2,300 compounds or so, about 1,200 (52%) were called active. So high a share suggests a set chosen from earlier hits. The list shows a part of the results. Potency and affinity values are given separately. Unmarked numbers belong to inactive results. How the calls were made is not given here.
# Assay: mammalian cell cytotoxicity, dose response, cytotoxicity control for M. tuberculosis inhibitor project (AID 435019);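 further: 0% = background wells and 100% = vehicle-treated cells; lower values mean fewer viable cells so more cytotoxicity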
# Settings: cytotoxicity counter-screen; series mostly up to 40 µM; viability: at the top concentration
row,SMILES,viability
1,COC(=O)CSc1nnc(-c2sc3cc(OC)ccc3c2Cl)n1C,102%
2,CNC(=O)COC(=O)c1ccc(-c2nc3ccccc3s2)s1,87.3%
3,CNC(=O)c1csc(-c2ccc(Cl)cc2)n1,84.6%
4,COc1ccc(COC(=O)CCNC(=O)c2ccc(Cl)cc2)cc1,97.3%
5,C/C(=N\Nc1ccc(Cl)c(Cl)c1)c1ccc(-n2ccnc2)cc1,87.4%
6,CNc1ncnc2c1ncn2[C@@H]1O[C@H](CO)[C@@H](O)[C@H]1O,119%
7,O=C(CCSc1ccccn1)c1ccccc1,90.3%
8,O=C(OCC#CCSc1nnc(-c2cccc3ccccc23)o1)c1cccs1,86.7%
9,O=C(CCC(=O)NC1CCCCCCC1)Nc1nnc(C(F)(F)F)s1,86.1%
10,CCOc1ccc(NC(=S)NC23CN4CN(CN(C4)C2)C3)cc1,96.7%
11,COc1ccc(S(=O)(=O)N(C)CC(=O)NCCCn2ccnc2)cc1Cl,95.1%
12,CCCOc1ccc(N2CC(C(=O)Nc3ccccn3)CC2=O)cc1 (centres undefined),97.3%
13,Nc1ccc(S(=O)(=O)Nc2cnc3ccccc3n2)cc1,100%
14,CCOc1ccc(N2C(=O)CS/C2=C(\C(Cl)=C(Cl)Cl)[N+](=O)[O-])cc1,98.2%
15,COc1ccc(C(=O)Cn2nc(CNc3ccc(Br)cc3)[n+]3c2CCCCC3)cc1,97.4%
16,CCc1nnc(NS(=O)(=O)c2ccc(N/C=C\C(=O)c3cccc(OC)c3)cc2)s1,81.3%
17,COc1ccc(C2CC2/C(C)=N/OC(=O)c2ccc(F)cc2)cc1 (centres undefined),107%
18,CCCCCC(=O)Nc1cccc2ccccc12,93.4%
19,COc1cc(N=Nc2ccc3ccccc3c2)ccc1O,81%
20,CCOc1cccc2cc(C(=O)Nc3nccs3)c(=O)oc12,101%
21,O=C(O)Cc1cnc[nH]1,91.7%
22,O=C(CCl)c1ccc2c(c1)CCN2C(=O)C1CCCCC1,82.9%

row,SMILES,viability
1,C(=C\c1ccccc1)/C=N/Nc1nc2ccccc2s1,83.8%
2,COc1ccccc1/C=C/C1=NC(=C\C=C/c2ccccc2)/C(=O)O1,94.2%
3,COc1ccc(C2CC(=O)C3=C(C2)NC(C)=C(C#N)C3c2ccc(N(C)C)cc2)cc1 (centres undefined),84.2%
4,CCOc1ccc(N=CC2=C(O)CC(c3ccco3)CC2=O)cc1 (centres undefined),101%
5,CCCCCCc1cc2cc(C(=O)NCc3ccccc3)c(=N)oc2cc1O,96%
6,Nc1c(C(=O)Nc2ccc(Br)cc2)sc2nc(-c3ccco3)ccc12,90.5%
7,Cc1ccc(NC2Sc3ccccc3NC2=O)cc1Cl (centres undefined),83.3%
8,O=C(C[n+]1ccccc1)NNc1ccccc1,102%
9,Cc1ccc(NC(=O)COC(=O)c2ccc(=O)n(Cc3ccccc3)n2)cc1F,99.3%
10,CN(C)C(=O)c1ccc(NC(=O)COC(=O)c2cc3c(s2)CCCCC3)cc1,94.3%
11,COC(=O)c1ccc(Cn2cc(C(F)(F)F)cc([N+](=O)[O-])c2=O)cc1,101%
12,COc1ccc(C(=O)COC(=O)[C@H](C)Nc2ccc(C(F)(F)F)cc2[N+](=O)[O-])cc1,97.9%
13,CCOC(=O)CSc1nsc(SCC(=O)OCC)c1C#N,96.2%
14,CCOc1ccc(N=c2scc(-c3ccccc3)n2CCO)cc1,96%
15,Oc1ccc2cc(Br)ccc2c1CN1CCCC1,84.9%
16,CSc1cc(-c2ccncc2)nc(-c2ccc(Cl)cc2)c1,84.4%
17,Cc1ccnc(NC(=O)CCc2c[nH]c3ccccc23)c1,82.8%
18,Cn1ccc(=Nc2ccc(NC(=O)c3ccc(N=c4ccn(C)c5ccc([N+](=O)[O-])cc45)cc3)cc2)cc1,90.8%
19,COc1ccc(-c2nnc(SCC(=O)N3CCc4ccccc4C3)o2)cc1,85.6%
20,CCOC(=O)C1CCCN(c2ncnc3c2cnn3-c2ccc(OC)cc2)C1 (centres undefined),98.5%
21,CCOC(=O)N1CCN=C1SCc1ccc(C(F)(F)F)cc1,94.8%
22,COc1ccc(-c2nnc(NC(=O)c3ccc([N+](=O)[O-])o3)o2)c(OC)c1,82.6%

row,SMILES,viability
1,O=[N+]([O-])c1ccc(-n2cnc3ccccc32)c([N+](=O)[O-])c1,95%
2,Cc1ccc(S(=O)(=O)N(C)c2ccc(OCC(=O)OCc3ccc(C#N)cc3)cc2)cc1,95.1%
3,CC(/C=C/c1ccccc1)=N\NC(N)=S,93.2%
4,CC1CCC/C(=N\NC(=S)Nc2ccccc2)C1 (centres undefined),88.5%
5,O=C(OCCN1C(=O)c2ccccc2C1=O)c1cc2ccccc2o1,99.3%
6,CCN(CC)S(=O)(=O)c1ccc(/C=C/C(=O)OCC#N)cc1,91.9%
7,Cc1ccnc(N2CCC(C(=O)Nc3cccc(C(F)(F)F)c3)CC2)n1,84.4%
8,CCOC(=O)NNc1ccccc1,101%
9,CCOC(=O)c1c(/N=C/N(C)C)sc(/C=N/Nc2ccccc2)c1-c1ccccc1Cl,83.2%
10,COC(=O)C1C2c3ccccc3OC1(C)N=c1s/c(=C/c3cnn(C)c3C)c(=O)n12 (centres undefined),96.6%
11,CCc1cc2c(=O)c(-c3cnn(-c4ccccc4)c3)c(C)oc2c(CN2CCCCC2)c1O,93.9%
12,CC(NC(=O)c1ccccc1Br)C1CC2CCC1C2 (centres undefined),91.3%
13,O=C(OCc1nc2ccccc2s1)c1ccc(Br)o1,93%
14,Cc1cc(/C=C/C(=O)O)c(C)n1-c1ccc(Cl)cc1,95.7%
15,CNc1cccccc1=S,90.6%
16,NC(=O)CSc1nnc(COc2ccc3ccccc3c2)o1,92.6%
17,COc1ccc2c(c1)CCc1c(C(=O)Nc3c(C)n(C)n(-c4ccccc4)c3=O)noc1-2,91.4%
18,Cc1c(O)c(=O)n(-c2ccccc2)n1C,99.9%
19,CC(C)(C)c1ccc(C(=O)CSc2n[nH]c(=O)[nH]c2=O)cc1,90.6%
20,Cc1ccccc1Cn1ccc(=NCc2ccccc2)cc1,94.5%
21,CC(=O)n1cc(/C=C2/N=C(c3ccccc3)OC2=O)c2ccccc21,87.7%
22,O=C(CN1CCCCC1)Nc1nnc(-c2ccc([N+](=O)[O-])cc2)s1,84.5%

row,SMILES,viability
1,Cc1ccc(NC(=O)Cc2ccc(-c3ccccc3)cc2)nc1,92.4%
2,CSc1cccc(NC(=O)CCS(=O)(=O)c2cccc3nonc23)c1,92.1%
3,COC(=O)c1ccc(-n2cnc3ccccc32)nc1,85%
4,COc1ccc(N2CCN(C(=O)c3ccc(CNc4c(N5CCOCC5)c(=O)c4=O)cc3)CC2)cc1,94.8%
5,CN(C)c1ccc(/C=C2\N=C(C(C)(C)C)OC2=O)cc1,92%
6,CCC(C)N1CCC2(CC1)N=c1c(c3c4c5c(C)c(O)c3c(O)c1=NC(=O)C(C)=CC=C[C@H](C)[C@H](O)[C@@H](C)[C@@H](O)[C@@H](C)[C@H](OC(C)=O)[C@H](C)[C@@H](OC)C=CO[C@@](C)(O5)C4=O)N2 (some centres undefined),85.8%
7,Cc1c2c(nc3ccccc13)CCC(C)C2 (centres undefined),90.5%
8,O=C1C(c2ccccc2)=[N+]([O-])c2ccccc21,88.2%
9,COc1ccc(NC(=O)CSC2CCCCC2)cc1,105%
10,COc1ccc(C2CC(=O)c3cnc(Nc4cc(C)cc(C)c4)nc3C2)cc1 (centres undefined),89.3%
11,O=C(N/N=C/c1c(F)c(F)c(F)c(F)c1F)c1cccc(S(=O)(=O)N2CCOCC2)c1,84.2%
12,COc1ccc(NC(=O)c2oc3ccc(S(=O)(=O)N4CCOCC4)cc3c2C)cc1,98.4%
13,COc1cc2cc(C(c3nnnn3C(C)(C)C)N3CCc4ccccc43)c(=O)[nH]c2cc1OC (centres undefined),87.3%
14,COc1ccc(C2=NC(=O)/C(=C\c3cc(OC)c(OC)c(OC)c3)O2)cc1,97.4%
15,CCCCOC(=O)c1ccc(NC(=S)NC(=O)c2c(Br)c(C)nn2C)cc1,100%
16,CN(CCO)c1cc(Sc2nc3ccccc3s2)c2nonc2c1[N+](=O)[O-],88.1%
17,CCCSC1=C(C#N)C(c2ccc(Cl)cc2Cl)CC(=O)N1 (centres undefined),87.4%
18,CN(C(=O)COC(=O)/C=C/c1ccc(Cl)c(Cl)c1)c1c(N)n(Cc2ccccc2)c(=O)[nH]c1=O,101%
19,C=CCOc1c(Br)cc(CNc2nccs2)cc1OC,80.1%
20,O=C(CCc1nnc(CCCc2ccccc2)o1)NCCCC1CCCC1,93.3%
21,COc1ccc(N/C=C(\C2OC(=O)c3ccccc32)[N+](=O)[O-])cc1 (centres undefined),103%
22,COc1ccc(N=N/C(=C\O)C(=O)c2cccs2)cc1,101%

row,SMILES,viability
1,Cc1nc(SCC(=O)Nc2ccc(OCc3ccccc3)cc2)n[nH]1,91.9%
2,C=CCc1cccc2cc(C(=O)OCC(=O)c3ccccc3)c(=O)oc12,104%
3,Cn1ccnc1C(=O)C1CCCN(Cc2cn[nH]c2-c2ccc(-c3ccccc3)cc2)C1 (centres undefined),86.1%
4,CC(=O)c1cccc(Nc2nc(-c3cccnc3)cs2)c1,81%
5,O=C(OCc1csc(Nc2ccccc2)n1)c1ccc(Cl)cc1,90.1%
6,O=C(/C=C/c1ccc([N+](=O)[O-])cc1)NC1CC2CCC1C2 (centres undefined),89%
7,CC(C)Oc1ccc(C(=O)N/N=C/c2ccc(-c3ccc(S(=O)(=O)Nc4ncccn4)cc3)o2)cc1,87%
8,O=C(c1ccc([N+](=O)[O-])s1)N1CCN(c2ccc(C(F)(F)F)cn2)CC1,90%
9,O=c1[nH]c(CN2CC=C(c3ccccc3)CC2)nc2cc(C(F)(F)F)ccc12,107%
10,CC(C)CNC(=S)NC(=O)c1csc([N+](=O)[O-])c1,96.9%
11,O=C(Nc1cc(C(F)(F)F)ccc1Cl)C(Sc1cccc[n+]1[O-])c1ccccc1 (centres undefined),85.9%
12,CC1(C)CC(=O)c2cc(C(=O)NNc3ccccc3)c(=O)n(-c3ccccc3)c2C1,96.8%
13,COc1ccc(NC(=O)CSc2nnc(-c3ccccn3)n2N)cc1Cl,92%
14,CSc1nn(-c2ccc(C(=O)OCC(=O)NC(=O)NC(C)C)cc2)c(=S)s1,86.6%
15,COc1cc2c(cc1OC)CN(CCC(=O)c1ccc(Br)cc1)CC2,96.2%
16,C#CCCc1cscc1/C=[N+](\[O-])c1ccc(C(=O)OCC)cc1,102%
17,Cn1cnnc1SCc1ccc(-c2ccc(Br)cc2)o1,92.6%
18,Cc1ccc(NC(=O)/C(Cl)=C\c2ccccc2)cc1,97.2%
19,CCc1ccc(/C=C2/C(=O)N(C)C(=S)N2CC(=O)OC)s1,99.8%
20,Oc1ccc(/C=N/n2c3ccccc3c3ccccc32)cc1,81.2%
21,Cc1ccc(N2C(=O)C(F)(F)C2c2ccccc2)cc1 (centres undefined),95.3%
